Results taken from PubChem BioAssay AID1159580 (chemical genetic matrix, 2015).
Screen size: about 5,500 compounds; about 2,000 (36%) were called active. Inconclusive results (about 18%) are left out. No stated cut-off is given here; in the data, active means normalized growth mostly below about 0.91 (no sharp cut-off); inconclusive means no clear call, values can overlap the other calls; inactive means mostly above about 0.92. This is one part of the list.

Assay: chemical genetic growth profiling, strain panel (AID 1159580);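 further: tested at 20 µM; growth read once vehicle control cultures reached saturation at 30 °C; 1 = growth at the plate median or of vehicle wells; lower values mean less growth of the strain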
Conditions: growth OD
[1] = S. cerevisiae deletion strains, locus YBR021W, strain FUR4, hits give low values
[2] = S. cerevisiae deletion strains, locus YBR229C, strain ROT2, hits give low values
[3] = S. cerevisiae deletion strains, locus YCL029C, strain bik1, hits give low values
[4] = S. cerevisiae deletion strains, locus YDL035C, strain GPR1, hits give low values
[5] = S. cerevisiae deletion strains, locus YDL074C, strain BRE1, hits give low values
[6] = S. cerevisiae deletion strains, locus YDL101C, strain DUN1, hits give low values
[7] = S. cerevisiae deletion strains, locus YDL185W, strain tfp1, hits give low values
[8] = S. cerevisiae deletion strains, locus YDL192W, strain arf1, hits give low values
[9] = S. cerevisiae deletion strains, locus YDR101C, strain arx1, hits give low values
[10] = S. cerevisiae deletion strains, locus YDR150W, strain NUM1, hits give low values
[11] = S. cerevisiae deletion strains, locus YDR162C, strain NBP2, hits give low values
[12] = S. cerevisiae deletion strains, locus YDR318W, strain mcm21, hits give low values
[13] = S. cerevisiae deletion strains, locus YDR388W, hits give low values
[14] = S. cerevisiae deletion strains, locus YDR502C, strain sam2, hits give low values
[15] = S. cerevisiae deletion strains, locus YEL061C, strain CIN8, hits give low values
[16] = S. cerevisiae deletion strains, locus YER110C, hits give low values
[17] = S. cerevisiae deletion strains, locus YER155C, strain BEM2, hits give low values
[18] = S. cerevisiae deletion strains, locus YER167W, strain BCK2, hits give low values
[19] = S. cerevisiae deletion strains, locus YGL078C, strain dbp3, hits give low values
[20] = S. cerevisiae deletion strains, locus YGL086W, strain mad1, hits give low values
[21] = S. cerevisiae deletion strains, locus YGL248W, strain PDE1, hits give low values
[22] = S. cerevisiae deletion strains, locus YGR078C, strain PAC10, hits give low values
[23] = S. cerevisiae deletion strains, locus YGR135W, strain pre9, hits give low values
[24] = S. cerevisiae deletion strains, locus YGR252W, strain gcn5, hits give low values
[25] = S. cerevisiae deletion strains, locus YHR030C, strain SLT2, hits give low values
[26] = S. cerevisiae deletion strains, locus YHR079C, strain IRE1 (second series), hits give low values
[27] = S. cerevisiae deletion strains, locus YHR094C, strain hxt1, hits give low values
[28] = S. cerevisiae deletion strains, locus YHR129C, strain ARP1, hits give low values
[29] = S. cerevisiae deletion strains, locus YHR200W, strain rpn10, hits give low values
[30] = S. cerevisiae deletion strains, locus YIL066C, strain RNR3, hits give low values
[31] = S. cerevisiae deletion strains, locus YIL073C, strain SPO22, hits give low values
[32] = S. cerevisiae deletion strains, locus YIL125W, strain kgd1, hits give low values
[33] = S. cerevisiae deletion strains, locus YIR030C, strain dcg1, hits give low values
[34] = S. cerevisiae deletion strains, locus YJL095W, strain BCK1, hits give low values
[35] = S. cerevisiae deletion strains, locus YJL134W, strain LCB3, hits give low values
[36] = S. cerevisiae deletion strains, locus YJL168C, strain set2, hits give low values
[37] = S. cerevisiae deletion strains, locus YJL187C, strain SWE1 (second series), hits give low values
[38] = S. cerevisiae deletion strains, locus YJR043C, strain POL32, hits give low values
[39] = S. cerevisiae deletion strains, locus YJR075W, strain HOC1, hits give low values
[40] = S. cerevisiae deletion strains, locus YKL009W, strain mrt4, hits give low values
[41] = S. cerevisiae deletion strains, locus YKL068W, hits give low values
[42] = S. cerevisiae deletion strains, locus YKL085W, strain MDH1 (second series), hits give low values
[43] = S. cerevisiae deletion strains, locus YKL085W, strain MDH1, hits give low values
[44] = S. cerevisiae deletion strains, locus YKL190W, strain CNB1, hits give low values
[45] = S. cerevisiae deletion strains, locus YKR001C, strain vps1, hits give low values
[46] = S. cerevisiae deletion strains, locus YLR039C, strain RIC1, hits give low values
[47] = S. cerevisiae deletion strains, locus YLR058C, strain SHM2, hits give low values
[48] = S. cerevisiae deletion strains, locus YLR102C, strain apc9, hits give low values
[49] = S. cerevisiae deletion strains, locus YLR262C, strain YPT6, hits give low values
[50] = S. cerevisiae deletion strains, locus YLR268W, strain sec22, hits give low values
[51] = S. cerevisiae deletion strains, locus YLR330W, strain CHS5, hits give low values
[52] = S. cerevisiae deletion strains, locus YLR342W, strain FKS1 (second series), hits give low values
[53] = S. cerevisiae deletion strains, locus YLR371W, strain rom2, hits give low values
[54] = S. cerevisiae deletion strains, locus YLR418C, strain cdc73, hits give low values
[55] = S. cerevisiae deletion strains, locus YML016C, strain PPZ1, hits give low values
[56] = S. cerevisiae deletion strains, locus YML032C, strain rad52, hits give low values
[57] = S. cerevisiae deletion strains, locus YML124C, strain tub3, hits give low values
[58] = S. cerevisiae deletion strains, locus YMR078C, strain ctf18, hits give low values
[59] = S. cerevisiae deletion strains, locus YMR223W, strain ubp8, hits give low values
[60] = S. cerevisiae deletion strains, locus YMR307W, strain GAS1, hits give low values
[61] = S. cerevisiae deletion strains, locus YNL067W, strain RPL9B, hits give low values
[62] = S. cerevisiae deletion strains, locus YNL128W, strain TEP1, hits give low values
[63] = S. cerevisiae deletion strains, locus YNL153C, strain GIM3, hits give low values
[64] = S. cerevisiae deletion strains, locus YNL233W, strain BNI4, hits give low values
[65] = S. cerevisiae deletion strains, locus YNL250W, strain rad50, hits give low values
[66] = S. cerevisiae deletion strains, locus YNL271C, strain bni1, hits give low values
[67] = S. cerevisiae deletion strains, locus YNL298W, strain CLA4, hits give low values
[68] = S. cerevisiae deletion strains, locus YNL307C, strain MCK1, hits give low values
[69] = S. cerevisiae deletion strains, locus YNR052C, strain pop2, hits give low values
[70] = S. cerevisiae deletion strains, locus YOL012C, strain htz1
[71] = S. cerevisiae deletion strains, locus YOL147C, strain pex11, hits give low values
[72] = S. cerevisiae deletion strains, locus YOR061W, strain CKA2, hits give low values
[73] = S. cerevisiae deletion strains, locus YOR069W, strain VPS5, hits give low values
[74] = S. cerevisiae deletion strains, locus YOR136W, strain idh2, hits give low values
[75] = S. cerevisiae deletion strains, locus YOR144C, strain elg1, hits give low values
[76] = S. cerevisiae deletion strains, locus YOR184W, strain ser1, hits give low values
[77] = S. cerevisiae deletion strains, locus YOR316C, strain cot1, hits give low values
[78] = S. cerevisiae deletion strains, locus YPL055C, strain LGE1, hits give low values
[79] = S. cerevisiae deletion strains, locus YPL241C, strain CIN2, hits give low values
[80] = S. cerevisiae deletion strains, locus YPR119W, strain clb2, hits give low values
[81] = S. cerevisiae deletion strains, locus YPR141C, strain kar3, hits give low values
[82] = S. cerevisiae deletion strains, locus YPR163C, strain tif3, hits give low values
[83] = S. cerevisiae deletion strains, locus YPR167C, strain met16, hits give low values
[84] = S. cerevisiae deletion strains, strain wtn01, hits give low values
[85] = S. cerevisiae strains, strain wild type, hits give low values

Measured: normalized growth

C=C(C)C1CCC(C)(O)C2CC3OC3(C)C2C1 (stereo unspecified)
inactive: S. cerevisiae deletion strains, locus YAL013W, strain DEP1, hits give low values 1.01 | [1] 1.02 | [2] 1.01 | [3] 1.02 | [4] 1.01 | [5] 0.99 | [6] 0.999 | S. cerevisiae deletion strains, locus YDL134C, strain PPH21, hits give low values 1 | [7] 1.01 | [8] 1.02 | [9] 1 | [10] 1.02 | [11] 0.995 | [12] 1.02 | [13] 1.01 | [14] 1.01 | [15] 1 | [16] 1.01 | [17] 0.999 | [18] 1.01 | [19] 1.01 | [20] 1.02 | [21] 1 | [22] 0.995 | [23] 1 | S. cerevisiae deletion strains, locus YGR229C, strain SMI1, hits give low values 1.03 | [24] 1.01 | [25] 1 | [26] 1.01 | [27] 1.01 | [28] 1 | [29] 1.01 | [30] 1.01 | [31] 1.07 | [32] 1.01 | [33] 1 | [34] 0.978 | [35] 1.01 | [36] 1 | [37] 1.01 | [38] 1.03 | [39] 1.06 | [40] 1.02 | [41] 1.01 | [42] 1 | [43] 1 | [44] 1 | [45] 1.02 | [46] 0.992 | [47] 1.01 | [48] 1.01 | [49] 0.999 | [50] 1.01 | [51] 1 | [52] 1.04 | [53] 1.01 | [54] 0.992 | [55] 0.995 | [56] 1.02 | [57] 1.01 | [58] 1.01 | [59] 1.01 | S. cerevisiae deletion strains, locus YMR263W, strain SAP30, hits give low values 1 | [60] 1.03 | [61] 1.02 | [62] 0.99 | [63] 1 | [64] 0.998 | [65] 1.02 | [66] 1.01 | [67] 1.01 | [68] 1.02 | S. cerevisiae deletion strains, locus YNL322C, strain KRE1, hits give low values 1.01 | [69] 1.02 | S. cerevisiae deletion strains, locus YOL006C, strain TOP1, hits give low values 0.996 | [70] 0.919 | [71] 1.01 | [72] 1 | [73] 1.01 | [74] 1.03 | [75] 1.01 | [76] 1.03 | [77] 1.01 | [78] 1 | [79] 1 | [80] 1.01 | [81] 1.01 | [82] 1.02 | [83] 1.01 | [84] 1 | [85] 1.04

CC(C)CC1NC(=O)CNC1=O (stereo unspecified)
inactive: [1] 1.03 | [2] 0.953 | [3] 0.965 | [4] 0.992 | [5] 1.04 | [6] 0.974 | [7] 0.963 | [8] 0.992 | [9] 1.01 | [10] 0.984 | [11] 0.937 | [12] 0.98 | [13] 0.989 | [14] 0.987 | [15] 0.989 | [16] 0.976 | [17] 1.01 | [18] 1 | [19] 0.978 | [20] 1.03 | [21] 0.981 | [22] 0.969 | [23] 0.966 | [24] 0.958 | [25] 1 | [26] 1.01 | [27] 0.972 | [28] 0.997 | [29] 0.971 | [30] 0.981 | [31] 0.986 | [32] 0.987 | [33] 0.995 | [34] 0.964 | [35] 0.992 | [36] 0.991 | [37] 0.969 | [38] 0.977 | [39] 0.993 | [40] 1.02 | [41] 0.985 | [42] 1.02 | [43] 1.02 | [44] 0.981 | [45] 1.01 | [46] 0.964 | [47] 0.979 | [48] 0.993 | [49] 0.938 | [50] 1.01 | [51] 1 | [52] 1.05 | [53] 0.98 | [54] 0.974 | [55] 0.99 | [56] 0.959 | [57] 0.982 | [58] 0.964 | [59] 0.988 | [60] 1.02 | [61] 0.971 | [62] 0.969 | [63] 0.951 | [64] 0.997 | [65] 0.988 | [66] 0.983 | [67] 0.973 | [68] 0.984 | [69] 0.981 | [70] 0.849 | [71] 0.99 | [72] 0.968 | [73] 0.996 | [74] 1.01 | [75] 0.978 | [76] 0.974 | [77] 0.976 | [78] 1.01 | [79] 0.992 | [80] 0.985 | [81] 0.984 | [82] 0.974 | [83] 1 | [84] 1.02 | [85] 0.985
